From PubChem BioAssay (EPA / NIEHS)
Calls of active or inactive are those of the source. How the source made its calls: active means hit-call score of the fitted dose curve at least 0.9, where 1 is the maximum; inactive means score below 0.9.

What was measured:
[1] = target: Transcriptional activator Myb (Homo sapiens) (UniProt P10242); assay: ATG_Myb_CIS: Attagene CIS-FACTORIAL HepG2 Assay for human Myeloblastosis (Myb) Proto-Oncogene Transcription Factor (AID 2282986); settings: HepG2 Attagene CIS-FACTORIAL Myb reporter transcription; actives raise or lower the signal
Sequence of Transcriptional activator Myb (Homo sapiens) (P10242 whole entry, looked up): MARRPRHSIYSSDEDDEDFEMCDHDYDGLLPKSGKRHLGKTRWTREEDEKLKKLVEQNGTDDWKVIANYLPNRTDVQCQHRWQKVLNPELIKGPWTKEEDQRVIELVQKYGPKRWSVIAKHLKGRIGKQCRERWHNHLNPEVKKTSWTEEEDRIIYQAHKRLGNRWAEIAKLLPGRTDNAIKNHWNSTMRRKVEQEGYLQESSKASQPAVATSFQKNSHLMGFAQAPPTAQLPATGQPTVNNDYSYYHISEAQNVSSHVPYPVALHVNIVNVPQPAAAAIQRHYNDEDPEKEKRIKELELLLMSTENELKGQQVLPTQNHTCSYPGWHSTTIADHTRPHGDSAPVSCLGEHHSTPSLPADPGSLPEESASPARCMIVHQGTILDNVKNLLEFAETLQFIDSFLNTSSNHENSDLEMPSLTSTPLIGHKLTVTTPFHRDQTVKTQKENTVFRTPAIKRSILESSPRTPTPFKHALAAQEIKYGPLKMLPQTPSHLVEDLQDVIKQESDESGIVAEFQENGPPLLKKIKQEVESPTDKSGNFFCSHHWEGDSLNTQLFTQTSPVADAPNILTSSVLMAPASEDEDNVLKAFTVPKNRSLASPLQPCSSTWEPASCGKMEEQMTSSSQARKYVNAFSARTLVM
Outline: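 HepG2, transient MRTU transfection (cis-element promoters, endogenous TF activity), 24 h compound exposure. Readout: reporter mRNA via RT-PCR, 6-FAM labeling, HpaI digest, capillary electrophoresis. Gain/loss fit vs DMSO.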

[2] = target: Nuclear respiratory factor 1 (Homo sapiens) (UniProt Q16656); assay: ATG_NRF1_CIS: Attagene CIS-FACTORIAL HepG2 Assay for human Nuclear Respiratory Factor 1 (NRF1) Orphan Gene (AID 2282987); settings: HepG2 NRF1 cis-element reporter, Attagene multiplex; actives raise or lower the signal
Sequence of Nuclear respiratory factor 1 (Homo sapiens) (Q16656 whole entry, looked up): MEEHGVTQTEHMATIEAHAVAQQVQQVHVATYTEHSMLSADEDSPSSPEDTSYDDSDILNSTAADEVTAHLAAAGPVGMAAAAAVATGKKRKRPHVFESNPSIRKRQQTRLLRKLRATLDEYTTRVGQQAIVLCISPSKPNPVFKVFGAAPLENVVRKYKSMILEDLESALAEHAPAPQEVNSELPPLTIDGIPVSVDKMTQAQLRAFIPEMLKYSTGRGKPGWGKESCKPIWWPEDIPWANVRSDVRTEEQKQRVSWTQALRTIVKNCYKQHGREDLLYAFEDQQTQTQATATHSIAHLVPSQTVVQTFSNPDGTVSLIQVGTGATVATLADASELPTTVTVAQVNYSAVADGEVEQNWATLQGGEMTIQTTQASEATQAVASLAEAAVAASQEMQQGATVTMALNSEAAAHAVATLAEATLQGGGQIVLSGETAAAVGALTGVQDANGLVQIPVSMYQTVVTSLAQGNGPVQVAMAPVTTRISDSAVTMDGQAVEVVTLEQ
Outline: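 Endogenous NRF1-driven reporter transcription measured in transiently transfected human HepG2 liver cells. Readout: reporter mRNA by RT-PCR and capillary electrophoresis with fluorescence detection, 24 h post-dosing. Gain or loss of signal fitted relative to DMSO baseline.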

[3] = ATG_NFI_CIS: Attagene CIS-FACTORIAL HepG2 Assay for human Nuclear Factor I (NFI) (AID 2282989); settings: HepG2 cis-regulatory reporter, NFI response element transcription; actives raise or lower the signal
Outline: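 Cells: human liver HepG2, transiently transfected with promoter-regulated reporter transcription units. Exposure 24 h. Detection: fluorescent RT-PCR products separated by capillary electrophoresis, normalised to DMSO negative control.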

[4] = target: Myc proto-oncogene protein (Homo sapiens) (UniProt P01106); assay: ATG_Myc_CIS: Attagene CIS-FACTORIAL HepG2 Assay for human Myelocytomatosis (Myc) Proto-Oncogene Transcription Factor (AID 2282990); settings: HepG2, Attagene cis-reporter transcription factor activity; actives raise or lower the signal
Sequence of Myc proto-oncogene protein (Homo sapiens) (P01106 whole entry, looked up): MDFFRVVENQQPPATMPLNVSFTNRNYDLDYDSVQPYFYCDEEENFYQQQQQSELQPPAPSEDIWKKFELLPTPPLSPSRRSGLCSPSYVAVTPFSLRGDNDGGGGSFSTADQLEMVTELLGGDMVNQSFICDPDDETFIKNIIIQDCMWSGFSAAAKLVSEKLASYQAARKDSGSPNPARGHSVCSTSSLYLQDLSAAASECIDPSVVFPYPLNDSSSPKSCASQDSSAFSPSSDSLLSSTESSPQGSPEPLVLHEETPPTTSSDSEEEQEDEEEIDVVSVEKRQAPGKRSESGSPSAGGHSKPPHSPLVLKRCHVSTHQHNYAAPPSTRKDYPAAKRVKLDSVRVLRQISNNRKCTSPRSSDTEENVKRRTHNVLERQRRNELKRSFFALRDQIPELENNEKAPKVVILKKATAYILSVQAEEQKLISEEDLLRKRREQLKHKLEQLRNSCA
Outline: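 Transiently transfected HepG2 cells bearing cis-promoter reporter units for endogenous transcription factors; 24 h exposure. Reporter mRNA measured by RT-PCR, 6-FAM primer extension, HpaI cut and capillary electrophoresis; bidirectional fit relative to DMSO.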

[5] = ATG_NF_kB_CIS: Attagene CIS-FACTORIAL HepG2 Assay for human Nuclear Factor Kappa B (NF-kB) (AID 2282991); settings: HepG2 Attagene cis-factorial NF-kB reporter mRNA; actives raise or lower the signal
Outline: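 Read-out: reporter transcript levels quantified by RT-PCR plus capillary electrophoresis of 6-FAM-labelled, HpaI-cut fragments. Transfected HepG2 cells, 24 h compound exposure, endogenous NF-kB-driven cis element; gain or loss scored versus DMSO.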

[6] = ATG_NRF2_ARE_CIS: Attagene CIS-FACTORIAL HepG2 Assay for human Nuclear Factor Erythroid 2 Related Factor 2 (NFR2) response to Antioxidant Response Elements (ARE) (AID 2282992); settings: HepG2 Attagene ARE/NRF2 reporter, transcription factor activity; actives raise or lower the signal
Outline: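 Endogenous transcription factor activity in human liver HepG2 cells is tracked via a cis-element-driven reporter within a multiplexed set. mRNA induction is read by RT-PCR and capillary electrophoresis after 24 h, with DMSO as baseline.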

[7] = ATG_Oct_MLP_CIS: Attagene CIS-FACTORIAL HepG2 Assay for human Octamer-Binding Transcription Factor (Oct) (AID 2282993); settings: HepG2 Attagene cis-factorial Oct reporter, mRNA; actives raise or lower the signal
Outline: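 HepG2, transient MRTU transfection, cis promoter elements; 24 h dosing; RT-PCR/CE fluorescence read-out of reporter mRNA; fit both directions vs DMSO.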

[8] = target: Cellular tumor antigen p53 (Homo sapiens) (UniProt P04637); assay: ATG_p53_CIS: Attagene CIS-FACTORIAL HepG2 Assay for human p53 Transcription Factor (AID 2282994); settings: HepG2 p53 cis-element reporter, Attagene mRNA; actives raise or lower the signal
Sequence of Cellular tumor antigen p53 (Homo sapiens) (P04637 whole entry, looked up, the tested form may be a part): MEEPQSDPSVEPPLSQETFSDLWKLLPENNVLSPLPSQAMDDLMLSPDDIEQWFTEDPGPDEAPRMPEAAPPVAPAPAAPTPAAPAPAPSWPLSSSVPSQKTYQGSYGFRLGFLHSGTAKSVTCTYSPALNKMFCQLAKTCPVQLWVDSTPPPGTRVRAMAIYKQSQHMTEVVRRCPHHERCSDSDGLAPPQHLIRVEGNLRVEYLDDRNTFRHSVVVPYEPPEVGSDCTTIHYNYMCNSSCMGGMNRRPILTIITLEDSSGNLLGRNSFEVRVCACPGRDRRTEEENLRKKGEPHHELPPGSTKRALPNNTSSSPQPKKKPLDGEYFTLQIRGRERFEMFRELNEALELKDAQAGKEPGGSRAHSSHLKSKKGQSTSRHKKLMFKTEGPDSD
Outline: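 Steps: transfect HepG2 with multiplexed cis reporter constructs; dose chemicals 24 h; extract RNA, reverse-transcribe, PCR-amplify reporter sequences; FAM-label, HpaI-digest, resolve fragments by CE. Activity fitted both directions relative to DMSO.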

[9] = BSK_3C_TissueFactor: BioMAP Diversity Plus: 3C Assay for Tissue Factor Biomarker Activity (AID 2282997); settings: BioMAP 3C HUVEC, tissue factor biomarker readout; actives raise or lower the signal
Outline: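 Tissue factor on primary human umbilical vein endothelium was read by ELISA 24 h after dosing, gain or loss relative to DMSO. Cytotoxicity ran alongside via SRB (0.1%, TCA-fixed, 560 nm).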

[10] = BSK_3C_uPAR: BioMAP Diversity Plus: 3C Assay for Urokinase-type plasminogen activator receptor (uPAR) Biomarker Activity (AID 2282998); settings: BioMAP 3C HUVEC, uPAR biomarker ELISA; actives raise or lower the signal
Outline: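 A multiplexed primary-cell system built on human umbilical vein endothelium was used, with chemical present for 24 h before reading. Cell-surface uPAR was detected by ELISA; signal change in either direction counted against DMSO.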

Measured: AC50

CC(C)(C)C(=O)C(Oc1ccc(Cl)cc1)n1cncn1 (stereo unspecified)
inactive: [1] | [2] | [3] | [4] | [5] | [8] | [9] | [10]
active: [6] 20.3 µM | [7] 19.4 µM

Cc1c(COC(=O)[C@@H]2[C@H](/C=C(\Cl)C(F)(F)F)C2(C)C)cccc1-c1ccccc1
inactive: [1] | [2] | [3] | [4] | [5] | [6] | [7] | [8] | [9] | [10]

CCOc1nc(C(Cl)(Cl)Cl)ns1
inactive: [1] | [3] | [4] | [5] | [8] | [9] | [10]
active: [6] 22.9 µM | [7] 43.5 µM

COP(=S)(OC)Oc1ccc([N+](=O)[O-])c(C)c1
active: [6] 19.1 µM | [7] 50 µM | [10] 15.6 µM
inactive: [1] | [3] | [4] | [8] | [9]

COC(=O)NS(=O)(=O)c1ccc(N)cc1
inactive: [1] | [3] | [4] | [5] | [6] | [7] | [8] | [9] | [10]

Cc1ccc(N=CN(C)C=Nc2ccc(C)cc2C)c(C)c1
inactive: [1] | [3] | [4] | [6] | [7] | [8]
active: [9] 32 µM | [10] 37.6 µM

Nc1c(Cl)c(Cl)nc(C(=O)O)c1Cl
active: [6] 50 µM
inactive: [1] | [3] | [4] | [5] | [7] | [8] | [9] | [10]

CC(C)N1C(=O)N(c2ccccc2)CSC1=NC(C)(C)C
active: [9] 22.9 µM | [10] 30.4 µM
inactive: [1] | [3] | [4] | [5] | [6] | [7] | [8]

CCCCC(O)(Cn1cncn1)c1ccc(Cl)cc1Cl (stereo unspecified)
active: [6] 20.8 µM | [7] 62.5 µM | [10] 36.5 µM
inactive: [1] | [3] | [4] | [5] | [8] | [9]

O=P(O)(O)CCCl
inactive: [1] | [3] | [4] | [5] | [6] | [7] | [8] | [9] | [10]

O=C(Nc1ccccc1-c1ccc(Cl)cc1)c1cccnc1Cl
active: [6] 8.77 µM | [7] 7.03 µM
inactive: [1] | [3] | [4] | [5] | [8] | [9] | [10]

CCCCOCN(C(=O)CCl)c1c(CC)cccc1CC
inactive: [1] | [3] | [4] | [5] | [7] | [8]
active: [6] 0.547 µM | [9] 16 µM | [10] 31.2 µM

OC(c1ccc(Cl)cc1)(c1ccc(Cl)cc1)C(Cl)(Cl)Cl
active: [9] 25.6 µM | [10] 29.1 µM
inactive: [1] | [3] | [4] | [5] | [6] | [7] | [8]

CCCC(=NOCC)C1=C(O)CC(CC(C)SCC)CC1=O (stereo unspecified)
inactive: [1] | [3] | [4] | [5] | [6] | [7] | [8] | [9] | [10]

CCN(CC)C(=O)C(C)Oc1cccc2ccccc12 (stereo unspecified)
inactive: [1] | [3] | [4] | [8] | [9] | [10]
active: [6] 0.485 µM | [7] 4.2 µM

CCOP(=S)(OCC)Oc1nc(Cl)n(C(C)C)n1
inactive: [1] | [3] | [4] | [5] | [7] | [8] | [9] | [10]
active: [6] 1.74 µM

CCNC(=O)NC(=O)C(C#N)=NOC
inactive: [1] | [3] | [4] | [6] | [7] | [9] | [10]

CCOc1cc(C(C)(C)C)ccc1C1COC(c2c(F)cccc2F)=N1 (stereo unspecified)
active: [6] 1.62 µM | [7] 0.581 µM | [9] 37 µM | [10] 29.7 µM
inactive: [1] | [3] | [4] | [5]

CC(C)C1(C)N=C(c2ncccc2C(=O)O)NC1=O (stereo unspecified)
inactive: [1] | [3] | [4] | [6] | [7] | [8] | [9] | [10]

COCC(C)N(C(=O)CCl)c1c(C)csc1C (stereo unspecified)
active: [6] 2.31 µM
inactive: [1] | [3] | [4] | [5] | [7] | [8] | [9] | [10]

CCNP(=S)(OC)O/C(C)=C/C(=O)OC(C)C (stereo unspecified)
inactive: [1] | [3] | [4] | [5] | [7] | [8] | [9] | [10]
active: [6] 7.44 µM

Nc1c(Cl)c(F)nc(OCC(=O)O)c1Cl
inactive: [1] | [3] | [4] | [5] | [6] | [7] | [8] | [9] | [10]

CC1(C)C(C(=O)OC(C#N)c2cccc(Oc3ccccc3)c2)C1(C)C (stereo unspecified)
inactive: [1] | [3] | [4] | [5] | [7] | [8] | [9] | [10]
active: [6] 0.913 µM

Clc1nc(Cl)nc(Nc2ccccc2Cl)n1
inactive: [1] | [3] | [4] | [5] | [7] | [8] | [9] | [10]
active: [6] 29.4 µM

CN=C=S
inactive: [1] | [3] | [4] | [5] | [8] | [9] | [10]
active: [6] 13.8 µM | [7] 26.1 µM

CO/N=C(/C1=NOCCO1)c1ccccc1Oc1ncnc(Oc2ccccc2Cl)c1F
inactive: [1] | [3] | [4] | [5] | [8] | [9]
active: [6] 0.946 µM | [7] 0.833 µM | [10] 5.95 µM

COc1cc(OC)nc(NC(=O)NS(=O)(=O)c2ncccc2OCC(F)(F)F)n1
inactive: [1] | [3] | [4] | [5] | [6] | [7] | [8] | [9] | [10]

Nc1cnn(-c2ccccc2)c(=O)c1Cl
inactive: [1] | [3] | [4] | [5] | [6] | [7] | [8] | [9] | [10]

COP(=O)(OC)O/C(C)=C/C(=O)N(C)C
inactive: [1] | [3] | [4] | [5] | [6] | [7] | [8] | [9] | [10]

CC(C)Nc1nc(Cl)nc(NC(C)C)n1
inactive: [1] | [3] | [4] | [6] | [7] | [8] | [9] | [10]

CC1(C)C(C=C(Cl)Cl)C1C(=O)OC(C#N)c1cccc(Oc2ccccc2)c1 (stereo unspecified)
inactive: [1] | [3] | [4] | [5] | [7] | [8] | [9]
active: [6] 0.723 µM | [10] 13.9 µM

COC(=O)NC(=S)Nc1ccccc1NC(=S)NC(=O)OC
inactive: [1] | [3] | [4] | [5] | [8] | [9] | [10]
active: [6] 11.6 µM | [7] 30.8 µM

COCc1cnc(C2=NC(C)(C(C)C)C(=O)N2)c(C(=O)O)c1 (stereo unspecified)
inactive: [1] | [3] | [4] | [6] | [7] | [9] | [10]

Clc1cccc(C(Cl)(Cl)Cl)n1
inactive: [1] | [3] | [4] | [6] | [7] | [8] | [9] | [10]

CCCN(CC)CC1COC2(CCC(C(C)(C)C)CC2)O1 (stereo unspecified)
active: [6] 5.91 µM | [7] 14.5 µM
inactive: [1] | [3] | [4] | [5] | [8] | [9] | [10]

COP(=S)(OC)SCn1nnc2ccccc2c1=O
active: [6] 25.1 µM | [7] 12.8 µM
inactive: [1] | [3] | [4] | [8] | [9] | [10]

Cn1c(-c2ccccc2)cc(-c2ccccc2)[n+]1C
inactive: [1] | [3] | [4] | [6] | [7] | [8] | [9]
active: [10] 3.97 µM

N#Cc1c(Cl)cccc1Cl
inactive: [1] | [3] | [4] | [5] | [7] | [8] | [9] | [10]
active: [6] 13.7 µM
